High-throughput results from PubChem BioAssay.
Many of the other results were omitted from the sample, so hits are more common in it than they were.
IL-1B inflam inh = inflammasome signaling inhibition, IL-1 beta readout. AID 743279. activity change, % at 57.5 µM. 360,000 tested, 4.7% active. THP-1 LPS/ATP IL-1B secretion, AlphaLISA, 16 h; active compounds read low; in the data active = activity change below about -50%; inconclusive = mostly about -30% to -49%
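Secreted IL-1B measured by AlphaLISA bead assay after 16 h compound exposure of THP-1 cells; compounds (final up to 57.5 uM) added 1 h before LPS (250 ng/mL) and ATP (1.25 mM) stimulation; lower signal means less secretion.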
HT1080 IDH1KD tx = HT-1080 IDH1 knockdown cell toxicity (counter line); HT-1080 IDH1 knockdown viability, ATP luminescence, 48 h; Potency, µM (top dose mostly 46.1 µM), inactives show top-dose activity, negative = toxicity, most hits filed as cytotoxic; 360,000 tested, 2% active; AID 686971;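 also: potency is read from the fitted curve at half-maximal effect; 0% = DMSO wells and -100% = cell-free medium wells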
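In this qHTS, HT-1080 cells depleted of IDH1 are exposed for 48 h at 37 °C to compound titrations. Toxicity is scored from CellTiter-Glo luminescence, with DMSO as full viability and medium alone as none.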
TDP1 cell noCPT = qHTS for Inhibitors of human tyrosyl-DNA phosphodiesterase 1 (TDP1): qHTS in cells in absence of CPT; 420,000 tested, 15% active; DT40 Tdp1-/- hTDP1 cells, no CPT, ATP luminescence, 48 h; Potency, µM (doses to about 46.2 µM), for the others: at the highest dose activity change, negative = growth inhibition, most hits filed as inhibitors; also: potency is read from the fitted curve at half-maximal effect; nearly all actives have a fitted effect of over 55% in size
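Compound effects on proliferation are scored in DT40 Tdp1-/-;hTDP1 cells in the absence of CPT. ATP levels (CellTiter-Glo luminescence) are recorded after a ≥48 hr, 37 °C incubation.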
ALOX12 inh = ALOX12 (human) lipoxygenase inhibition; purified 12hLO, xylenol orange hydroperoxide absorbance; Potency, µM (series often up to 108 µM), inactives show at the highest dose activity change, negative = inhibition, usual class: inhibitors; 580,000 tested, 1.1% active; AID 1671190; also: potency is read from the fitted curve at half-maximal effect
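Purified human 12hLO at 150 nM in 25 mM Hepes, 0.01% Triton X-100, pH 7.0, preincubated 15 min at room temperature with compound. Reaction started with 40 uM arachidonic acid, 30 min at room temperature. Hydroperoxide measured by Fe-xylenol orange, 573/405 nm absorbance ratio.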
TDP1 cell CPT = growth inhibition of DT40 Tdp1-/-;hTDP1 cells with camptothecin (screen for TDP1 inhibitors); chicken DT40 Tdp1-/-;hTDP1 cells + 20 nM CPT, ATP luminescence, 48 h; Potency, µM (series often up to 46.2 µM), without a hit: at the top dose activity change, negative = growth inhibition, most hits filed as inhibitors; 420,000 tested, 12% active; also: potency is read from the fitted curve at half-maximal effect; nearly all actives have a fitted effect of over 55% in size
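Chicken DT40 Tdp1-/- cells stably complemented with human TDP1 were seeded at 400 cells/well in medium containing 20 nM camptothecin, exposed to pin-transferred compounds, and grown at 37 °C for at least 48 hr. Viability was read as ATP luminescence.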
HT1080-NT tox = kills 2HG-producing HT-1080-NT fibrosarcoma cells. HT-1080-NT fibrosarcoma viability, CellTiter-Glo ATP luminescence, 48 h. Potency, µM (series often up to 46.1 µM), for the others: at the highest dose activity, negative = less viability, usual class: cytotoxic. 360,000 tested, 1.6% active. AID 686970;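 also: NT is the 2HG producing partner of a matched IDH1 knockdown line; potency is read from the fitted curve at half-maximal effect; 0% = DMSO-treated cells and -100% = media-only wells without cells; nearly all actives have a fitted effect of over 55% in size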
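Read-out is CellTiter-Glo luminescence after 10 minutes at room temperature, following 48 hours' compound treatment of HT-1080-NT cells (750 cells/well, RPMI, 5% FBS, 37 degrees C).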
Numbers without * were called inactive; u = inconclusive; x = no result given; [ ] = remark or other dose. Unless noted, calls follow the shape of the dose curve; as a rule, active = well fitted curve in the direction sought with a large enough effect; inconclusive = small, poorly fitted or top-dose-only effect, or another doubt; inactive = no such curve, though single readings can be large; an effect the other way counts as inactive or inconclusive. Unless noted, % is scaled to controls: 0 for no effect and ±100 for the full control effect.

SMILES	IL-1B inflam inh	HT1080 IDH1KD tx	TDP1 cell noCPT	ALOX12 inh	TDP1 cell CPT	HT1080-NT tox
COc1ccc(N2CCN(c3nc(C(=O)N4CCC(C)CC4)cs3)CC2)cc1	x	x	x	-9%	x	x
CSCCC(C(=O)NC1CCCC1)n1c(C2CCCC2)nc2ccccc21 (stereo not drawn)	-88*	19%	u	0%	u	13%
Cc1ccc(CNC(=O)c2c(Nc3ccccc3C)sc(C(=O)c3ccc(F)cc3)c2N)cc1	x	x	15µM*	u	u	x
COCCN1C(=O)c2cccn2CC1CNC(=O)CC(C)C (stereo not drawn)	x	x	x	28%	x	x
Brc1cccc(CNCc2ccncc2)c1	40	5%	-17%	u	7%	3%
Cc1ccc(S(=O)(=O)N2C[C@H]3n4c(=O)ccc(=O)n4C[C@H](OC(=O)NCc4ccccc4F)[C@@]3(O)C2)cc1	-108*	u	21µM*	-16%	u	-27%
Nc1ccc(C=Cc2ccc(N)cc2)cc1	-13	u	18µM*	3%	21µM*	-28%
O=C(CCc1ccccc1)N1CCN(C(=O)CCc2ccccc2)CC1	0	-14%	-20%	1%	1%	6%
N/C(=N/O)c1cccc(CN2CCOCC2)c1	x	x	x	-9%	x	x
COC(=O)c1[nH]c2c(c1C)C(=O)CC(c1cc(OC)c(OC)c(OC)c1)C2 (stereo not drawn)	33	0%	12µM*	16%	23µM*	3%
O=C(Cn1nnc2c(cnn2-c2ccccc2)c1=O)NCc1cccs1	18	u	23µM*	-24%	u	u
CCCCCn1c(CCNC(=O)c2cccs2)nc2ccccc21	-77*	3%[9.24 µM]	u	17%	u	u
COc1ccc(/C=C\c2onc(C)c2S(=O)(=O)N2CCC(C(=O)Nc3cccc(Cl)c3)CC2)cc1	x	x	9.2µM*	u	6.5µM*	x
CN(C)C(=O)c1cc(Cl)ccc1F	x	x	x	1%	x	x
NC(=S)NN=C(c1ccc(Br)cc1)C1CC1	-76*	25%	u	-4%	u	19%
CC1(C)Cc2c(c(N3CCOCC3)nc3sc4c(NCC5CCCO5)nnnc4c23)CS1 (stereo not drawn)	16	0%	u	60%	-27%	3%
CC(Sc1ccc(Br)cc1)C(=O)O (stereo not drawn)	x	x	x	-5%	x	x
COc1ccc(-c2cc(=O)c3c(O)cc(O)cc3o2)cc1	u	-26%	24µM*	-16%	u	-3%
COc1ccc(C)cc1NC(=O)C(=O)c1cn(CC(=O)N2CCCC2)c2ccccc12	0	3%	18µM*	0%	u	-3%
COc1ccc(CNC(=O)CSc2ccccc2C(=O)OCC(=O)C(C)(C)C)cc1	x	x	x	-20%	x	x
Cn1c(=O)c2c(-c3ccccc3)n(N3CCOCC3)cc2n(C)c1=O	-5	12%	u	0%	u	3%
COc1cc(C2NC(=O)NC(C)=C2C(=O)OCC(F)(F)F)ccc1O (stereo not drawn)	x	x	x	-18%	x	x
COc1cccc(Nc2nc3ccc(OC)cc3s2)c1	-172*	-19%	u	-12%	-24%	-3%
O=C(C1CC1)N1C[C@@H]2OCC(=O)N(Cc3cccnc3)[C@@H]2C1	x	x	x	45%[176 µM]	x	x
Fc1ccccc1NC(=S)NC1CCCC1	12	-1%	23µM*	u	u	-2%
CSc1ccccc1C(=O)NCc1ccc2c(c1)OCO2	-4	18%	-5%	24%	6%	15%
Cc1ccc(Nc2nc(N)nc(CSc3ncccn3)n2)cc1	-24	-2%	-16%	-2%	u	-9%
